# Measured values taken from PubChem BioAssay (EPA / NIEHS).
# The source made the active and inactive calls. Rule for the calls: active = hit-call score of the fitted dose curve at least 0.9, where 1 is the maximum; inactive = score below 0.9.
# What was measured:
# Conditions in all cases: mRNA level, 48 h; actives raise or lower the signal
# [1] = read-out: Protein phosphatase 2A (PPP2R4), PTPA (gene 5524); experiment: LTEA_HepaRG_PPP2R4: Life Technologies and Expression Analysis (LTEA) Assay for Protein phosphatase 2A (PPP2R4) using HepaRG (AID 2283522)
# Summary of the method: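 Gene-expression endpoint in HepaRG hepatic cells: 48 h treatment across eight half-log concentrations up to 100 uM in 0.5% DMSO. PPP2R4 mRNA by qRT-PCR, normalized to three endogenous control genes.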
# [2] = read-out: Phosphatase and tensin (PTEN), PTEN (gene 5728); experiment: LTEA_HepaRG_PTEN: Life Technologies and Expression Analysis (LTEA) Assay for Phosphatase and tensin (PTEN) using HepaRG (AID 2283523)
# Summary of the method: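 Differentiated human HepaRG cells, plated 48 h then switched to serum-free induction medium, were exposed in duplicate for 48 h to eight half-log concentrations up to 100 uM in 0.5% DMSO. PTEN mRNA measured by TaqMan qRT-PCR, normalized to ACTB/GAPDH/POLR2A, bidirectional fit versus DMSO.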
# [3] = read-out: solute carrier (SLC22A1), SLC22A1 (gene 6580); experiment: LTEA_HepaRG_SLC22A1: Life Technologies and Expression Analysis (LTEA) Assay for solute carrier (SLC22A1) using HepaRG (AID 2283524)
# Summary of the method: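 Human HepaRG cells were plated 48 h, switched to serum-free induction medium, then exposed in duplicate for 48 h to 8-point half-log series from 100 uM in 0.5% DMSO. SLC22A1 mRNA measured by qRT-PCR, normalized to ACTB/GAPDH/POLR2A, fitted bidirectionally versus DMSO.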
# [4] = read-out: Pyruvate Dehydrogenase Kinase 4 (PDK4), PDK4 (gene 5166); experiment: LTEA_HepaRG_PDK4: Life Technologies and Expression Analysis (LTEA) Assay for Pyruvate Dehydrogenase Kinase 4 (PDK4) using HepaRG (AID 2283525)
# Summary of the method: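 Differentiated human HepaRG cells, pre-cultured 48 h, were exposed in duplicate for 48 h in serum-free induction medium to eight half-log concentrations up to 100 uM in 0.5% DMSO. PDK4 mRNA was quantified by qRT-PCR, normalized to ACTB, GAPDH and POLR2A, bidirectional fitting versus DMSO.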
# [5] = read-out: NAD(P)H dehydrogenase [quinone] 1 (NQO1), NQO1 (gene 1728); experiment: LTEA_HepaRG_NQO1: Life Technologies and Expression Analysis (LTEA) Assay for NAD(P)H dehydrogenase [quinone] 1 (NQO1) using HepaRG (AID 2283526)
# Summary of the method: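 Human HepaRG hepatic cells received chemicals for 48 h in serum-free induction medium with 0.5% DMSO, up to 100 uM. Expression was assessed by TaqMan qRT-PCR against housekeeping controls and fitted bidirectionally against DMSO.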
# [6] = read-out: Nuclear factor erythroid 2-related factor 2 (Homo sapiens) (UniProt Q16236); experiment: LTEA_HepaRG_NFE2L2: Life Technologies and Expression Analysis (LTEA) Assay for Nuclear factor erythroid 2-related factor 2 (NFE2L2) Transcription Factor using HepaRG (AID 2283527);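 note: TaqMan qRT-PCR transcript level normalised to ACTB GAPDH and POLR2A housekeeping genes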
# Summary of the method: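 Differentiated human HepaRG cells in serum-free induction medium were exposed for 48 h to eight concentrations (top 100 uM, half-log dilutions, 0.5% DMSO), in duplicate. NFE2L2 mRNA was quantified by TaqMan qRT-PCR, normalized to ACTB, GAPDH and POLR2A, with bidirectional fitting versus DMSO.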
# [7] = read-out: succinate dehydrogenase complex iron sulfur subunit B (SDHB), SDHB (gene 6390); experiment: LTEA_HepaRG_SDHB: Life Technologies and Expression Analysis (LTEA) Assay for succinate dehydrogenase complex iron sulfur subunit B (SDHB) using HepaRG (AID 2283528)
# Summary of the method: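 HepaRG cells (~100,000/well, plated 48 h) exposed in duplicate for 48 h in serum-free induction medium to 8-point half-log series from 100 uM in 0.5% DMSO; mRNA by qRT-PCR normalised to ACTB, GAPDH, POLR2A; bidirectional fit versus DMSO.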
# [8] = read-out: Signal transducer and activator of transcription 3 (Homo sapiens) (UniProt P40763); experiment: LTEA_HepaRG_STAT3: Life Technologies and Expression Analysis (LTEA) Assay for Signal transducer and activator of transcription (STAT3) using HepaRG (AID 2283529)
# Summary of the method: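 Differentiated human HepaRG cells in serum-free induction medium were exposed in duplicate for 48 h to eight half-log concentrations up to 100 uM in 0.5% DMSO. STAT3 mRNA was quantified by TaqMan qRT-PCR, normalized to ACTB, GAPDH and POLR2A, and fitted bidirectionally against DMSO.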
# [9] = read-out: solute carrier (SLCO1B1), SLCO1B1 (gene 10599); experiment: LTEA_HepaRG_SLCO1B1: Life Technologies and Expression Analysis (LTEA) Assay for solute carrier (SLCO1B1) using HepaRG (AID 2283530)
# Summary of the method: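 Human HepaRG cultures treated for 48 h with an eight-concentration half-log series topping at 100 uM; SLCO1B1 measured by qRT-PCR and fitted bidirectionally relative to DMSO.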
# [10] = read-out: sulfotransferase 2A1 (SULT2A1), SULT2A1 (gene 6822); experiment: LTEA_HepaRG_SULT2A1: Life Technologies and Expression Analysis (LTEA) Assay for sulfotransferase 2A1 (SULT2A1) using HepaRG (AID 2283531)
# Summary of the method: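 Gene-expression endpoint in a human liver cell line: SULT2A1 mRNA change after 48 h chemical treatment, curves fitted in both directions relative to 0.5% DMSO vehicle. Concentrations spanned eight half-log steps from 100 uM.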
# [11] = read-out: Transforming Growth Factor (TGFA), TGFA (gene 7039); experiment: LTEA_HepaRG_TGFA: Life Technologies and Expression Analysis (LTEA) Assay for Transforming Growth Factor (TGFA) using HepaRG (AID 2283532)
# Summary of the method: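 Differentiated human HepaRG cells, plated 48 h then switched to serum-free induction medium, were exposed in duplicate for 48 h to 8-point half-log series from 100 uM in 0.5% DMSO. TGFA mRNA measured by qRT-PCR, normalized to ACTB/GAPDH/POLR2A, bidirectional fit versus DMSO.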
# [12] = read-out: Transforming Growth Factor (TGFB1), TGFB1 (gene 7040); experiment: LTEA_HepaRG_TGFB1: Life Technologies and Expression Analysis (LTEA) Assay for Transforming Growth Factor (TGFB1) Transporter using HepaRG (AID 2283533)
# Summary of the method: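 Eight-point concentration-response (max 100 uM, half-log) in HepaRG under serum-free induction conditions, 48 h. TGFB1 mRNA by qRT-PCR, housekeeping-normalized.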
# TIMP1, TIMP1 (gene 7076) = experiment: LTEA_HepaRG_TIMP1: Life Technologies and Expression Analysis (LTEA) Assay for TIMP1 using HepaRG (AID 2283534);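 note: TaqMan qRT-PCR signal normalized to ACTB GAPDH and POLR2A housekeeping genes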
# Summary of the method: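 TIMP1 induction or repression in HepaRG cells after 48 h chemical exposure (eight concentrations, highest 100 uM), assessed by normalized qRT-PCR with bidirectional fitting to DMSO controls.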
# [13] = read-out: Tumor necrosis factor receptor 1 (TNFRSF1A), TNFRSF1A (gene 7132); experiment: LTEA_HepaRG_TNFRSF1A: Life Technologies and Expression Analysis (LTEA) Assay for Tumor necrosis factor receptor 1 (TNFRSF1A) using HepaRG (AID 2283535)
# Summary of the method: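 Assay uses 48 h chemical treatment of differentiated HepaRG monolayers, tested in duplicate at eight concentrations from 100 uM downward in 0.5% DMSO. mRNA is normalized to ACTB, GAPDH and POLR2A, with induction or suppression fitted relative to vehicle.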
# [14] = read-out: Thyroid Hormone Responsive (THRSP), THRSP (gene 7069); experiment: LTEA_HepaRG_THRSP: Life Technologies and Expression Analysis (LTEA) Assay for Thyroid Hormone Responsive (THRSP) using HepaRG (AID 2283536)
# Summary of the method: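 Differentiated human HepaRG cells were exposed in duplicate for 48 h in serum-free induction medium to eight concentrations (top 100 uM, half-log steps, 0.5% DMSO). Expression was quantified by TaqMan qRT-PCR, normalized to ACTB, GAPDH and POLR2A, with bidirectional fitting against DMSO.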
# [15] = read-out: UDP glucuronosyltransferase (UGT1A1), UGT1A1 (gene 54658); experiment: LTEA_HepaRG_UGT1A1: Life Technologies and Expression Analysis (LTEA) Assay for UDP glucuronosyltransferase (UGT1A1) using HepaRG (AID 2283538)
# Summary of the method: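 Human liver HepaRG cultures receive test chemical for 48 h, up to 100 uM in 0.5% DMSO, with phenobarbital induction controls. UGT1A1 mRNA is measured by qRT-PCR and normalized to ACTB, GAPDH and POLR2A.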
# [16] = read-out: UDP glucuronosyltransferase (UGT1A6), UGT1A6 (gene 54578); experiment: LTEA_HepaRG_UGT1A6: Life Technologies and Expression Analysis (LTEA) Assay for UDP glucuronosyltransferase (UGT1A6) using HepaRG (AID 2283539)
# Summary of the method: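 Measures mRNA change in HepaRG hepatic cells exposed 48 h to chemicals (eight-point, maximum 100 uM, 0.5% DMSO vehicle) in serum-free induction medium. Expression normalized to endogenous controls; DMSO served as negative control and baseline.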
# [17] = read-out: X-box binding protein 1 (XBP1), XBP1 (gene 7494); experiment: LTEA_HepaRG_XBP1: Life Technologies and Expression Analysis (LTEA) Assay for X-box binding protein 1 (XBP1) using HepaRG (AID 2283540)
# Summary of the method: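 Eight concentrations (half-log, highest 100 uM, 0.5% DMSO) tested in duplicate on HepaRG cells over 48 h in serum-free induction medium; qRT-PCR of XBP1 normalised to ACTB, GAPDH, POLR2A.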
# [18] = read-out: Cellular tumor antigen p53 (Homo sapiens) (UniProt P04637); experiment: LTEA_HepaRG_TP53: Life Technologies and Expression Analysis (LTEA) Assay for Tumor Protein P53 (TP53) using HepaRG (AID 2283537)
# Summary of the method: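 Differentiated HepaRG cells in serum-free induction medium exposed 48 h in duplicate to 8 half-log concentrations, top 100 uM, 0.5% DMSO. TP53 mRNA by TaqMan qRT-PCR (Fluidigm), normalized to ACTB, GAPDH, POLR2A; fitted bidirectionally versus DMSO.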
# Sequence of Signal transducer and activator of transcription 3 (Homo sapiens) (P40763 whole entry, looked up): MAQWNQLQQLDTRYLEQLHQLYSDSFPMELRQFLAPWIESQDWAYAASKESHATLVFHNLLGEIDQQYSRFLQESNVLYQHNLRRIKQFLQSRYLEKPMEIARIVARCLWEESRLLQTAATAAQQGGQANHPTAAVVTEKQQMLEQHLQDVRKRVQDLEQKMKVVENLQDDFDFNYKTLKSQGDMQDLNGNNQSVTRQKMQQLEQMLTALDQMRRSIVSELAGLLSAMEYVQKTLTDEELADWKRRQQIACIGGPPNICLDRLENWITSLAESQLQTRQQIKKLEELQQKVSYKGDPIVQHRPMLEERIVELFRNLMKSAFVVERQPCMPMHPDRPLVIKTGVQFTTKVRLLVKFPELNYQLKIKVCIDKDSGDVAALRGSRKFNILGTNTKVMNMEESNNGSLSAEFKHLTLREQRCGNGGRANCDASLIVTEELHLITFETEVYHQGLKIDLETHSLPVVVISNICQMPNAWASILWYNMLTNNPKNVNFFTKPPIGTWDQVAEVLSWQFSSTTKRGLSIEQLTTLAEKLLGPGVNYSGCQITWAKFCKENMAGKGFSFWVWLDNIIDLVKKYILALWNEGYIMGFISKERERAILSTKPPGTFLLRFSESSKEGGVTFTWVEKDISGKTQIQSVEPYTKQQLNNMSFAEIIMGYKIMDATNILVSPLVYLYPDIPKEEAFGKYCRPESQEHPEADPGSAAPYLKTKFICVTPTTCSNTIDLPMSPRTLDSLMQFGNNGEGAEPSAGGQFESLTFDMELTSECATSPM
# Sequence of Nuclear factor erythroid 2-related factor 2 (Homo sapiens) (Q16236 whole entry, looked up): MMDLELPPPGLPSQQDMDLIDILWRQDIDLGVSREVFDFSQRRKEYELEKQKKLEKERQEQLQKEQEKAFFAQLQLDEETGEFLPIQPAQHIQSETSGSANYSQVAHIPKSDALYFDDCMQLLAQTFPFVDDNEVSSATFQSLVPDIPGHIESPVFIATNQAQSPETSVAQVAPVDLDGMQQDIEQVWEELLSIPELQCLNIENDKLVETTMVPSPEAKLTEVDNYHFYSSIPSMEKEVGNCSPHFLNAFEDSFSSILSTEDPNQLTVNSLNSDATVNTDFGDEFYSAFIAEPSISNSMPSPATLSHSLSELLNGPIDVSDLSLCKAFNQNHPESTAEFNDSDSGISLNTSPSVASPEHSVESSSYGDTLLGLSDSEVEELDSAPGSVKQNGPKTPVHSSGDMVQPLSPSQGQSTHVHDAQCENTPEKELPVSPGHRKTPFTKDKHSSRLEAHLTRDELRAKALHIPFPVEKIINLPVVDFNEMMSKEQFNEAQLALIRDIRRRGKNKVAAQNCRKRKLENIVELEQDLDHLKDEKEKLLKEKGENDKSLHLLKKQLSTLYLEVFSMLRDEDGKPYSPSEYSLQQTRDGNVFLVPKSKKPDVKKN
# Sequence of Cellular tumor antigen p53 (Homo sapiens) (P04637 whole entry, looked up): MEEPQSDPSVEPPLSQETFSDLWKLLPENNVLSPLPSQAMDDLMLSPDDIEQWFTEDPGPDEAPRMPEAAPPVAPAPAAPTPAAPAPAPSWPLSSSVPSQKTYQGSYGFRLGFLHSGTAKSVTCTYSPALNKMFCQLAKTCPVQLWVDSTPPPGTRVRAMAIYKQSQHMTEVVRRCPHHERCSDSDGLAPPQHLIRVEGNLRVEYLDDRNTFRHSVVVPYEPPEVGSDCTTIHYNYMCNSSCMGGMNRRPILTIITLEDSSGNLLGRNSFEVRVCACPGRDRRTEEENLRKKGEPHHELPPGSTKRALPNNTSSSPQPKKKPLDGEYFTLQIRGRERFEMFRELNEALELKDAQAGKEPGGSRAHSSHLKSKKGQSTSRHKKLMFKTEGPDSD
smiles,measurement,setting,value
CCCCOC(=O)c1ccccc1C(=O)OCCCC,outcome,[1],inactive
same,outcome,[2],inactive
same,outcome,[3],inactive
same,outcome,[4],inactive
same,outcome,[5],inactive
same,outcome,[6],inactive
same,outcome,[7],inactive
same,outcome,[8],inactive
same,outcome,[9],inactive
same,outcome,[10],inactive
same,outcome,[11],inactive
same,outcome,[12],inactive
same,outcome,"TIMP1, TIMP1 (gene 7076)",inactive
same,outcome,[13],inactive
same,outcome,[14],inactive
same,outcome,[15],inactive
same,outcome,[16],inactive
same,outcome,[17],inactive
Fc1ccc(Oc2ccnc3cc(Cl)cc(Cl)c23)cc1,outcome,[1],inactive
same,outcome,[2],inactive
same,AC50,[3],97.8 µM (active)
same,AC50,[4],50 µM (active)
same,outcome,[5],inactive
same,outcome,[6],inactive
same,outcome,[7],inactive
same,outcome,[8],inactive
same,outcome,[9],inactive
same,outcome,[10],inactive
same,outcome,[11],inactive
same,AC50,[12],50 µM (active)
same,outcome,"TIMP1, TIMP1 (gene 7076)",inactive
same,outcome,[13],inactive
same,AC50,[14],76.2 µM (active)
same,AC50,[15],13.3 µM (active)
same,outcome,[16],inactive
same,outcome,[17],inactive
Oc1ccccc1-c1ccccc1,outcome,[1],inactive
same,outcome,[2],inactive
same,outcome,[3],inactive
same,outcome,[4],inactive
same,outcome,[5],inactive
same,outcome,[6],inactive
same,outcome,[7],inactive
same,outcome,[8],inactive
same,outcome,[9],inactive
same,outcome,[10],inactive
same,outcome,[11],inactive
same,outcome,[12],inactive
same,outcome,"TIMP1, TIMP1 (gene 7076)",inactive
same,outcome,[13],inactive
same,outcome,[14],inactive
same,outcome,[15],inactive
same,outcome,[16],inactive
same,outcome,[17],inactive
C=CC1(C)OC(=O)N(c2cc(Cl)cc(Cl)c2)C1=O (stereo not given),outcome,[1],inactive
same,outcome,[2],inactive
same,outcome,[3],inactive
same,AC50,[4],50 µM (active)
same,outcome,[5],inactive
same,outcome,[6],inactive
same,outcome,[7],inactive
same,outcome,[8],inactive
same,outcome,[9],inactive
same,AC50,[10],28 µM (active)
same,outcome,[11],inactive
same,outcome,[12],inactive
same,outcome,"TIMP1, TIMP1 (gene 7076)",inactive
same,outcome,[13],inactive
same,outcome,[14],inactive
same,outcome,[18],inactive
same,AC50,[15],22.7 µM (active)
same,outcome,[16],inactive
same,outcome,[17],inactive
CC1=C(C(=O)Nc2ccccc2)SCCO1,outcome,[1],inactive
same,outcome,[2],inactive
same,AC50,[3],14.2 µM (active)
same,outcome,[4],inactive
same,outcome,[5],inactive
same,outcome,[6],inactive
same,outcome,[7],inactive
same,outcome,[8],inactive
same,outcome,[9],inactive
same,outcome,[10],inactive
same,outcome,[11],inactive
same,outcome,[12],inactive
same,outcome,"TIMP1, TIMP1 (gene 7076)",inactive
same,outcome,[13],inactive
same,AC50,[14],17 µM (active)
same,outcome,[18],inactive
same,AC50,[15],50 µM (active)
same,outcome,[16],inactive
same,outcome,[17],inactive
COC(=O)c1ccccc1C(=O)OC,outcome,[1],inactive
same,outcome,[2],inactive
same,outcome,[3],inactive
same,outcome,[4],inactive
same,outcome,[5],inactive
same,outcome,[6],inactive
same,outcome,[7],inactive
same,outcome,[8],inactive
same,outcome,[9],inactive
same,outcome,[10],inactive
same,outcome,[11],inactive
same,outcome,[12],inactive
same,outcome,"TIMP1, TIMP1 (gene 7076)",inactive
same,outcome,[13],inactive
same,outcome,[14],inactive
same,outcome,[15],inactive
same,outcome,[16],inactive
same,outcome,[17],inactive
